Experimental data: PubChem BioAssay

test system: PRMT1 (protein arginine N-methyltransferase 1); assay: PRMT1 binders on small-molecule microarrays, primary screen, biochemical, small-molecule microarray, 635 nm fluorescence (AID 1088); conditions: small-molecule microarray binding, higher = more signal;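 also: binding of Prmt1 protein to compounds spotted on small-molecule microarray slides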

Going from `CO[C@H]1O[C@H](CO)[C@@H](OC(=O)Nc2ccc3c(c2)OCO3)[C@H](OC(=O)Nc2ccc3c(c2)OCO3)[C@@H]1OC(=O)Nc1ccc2c(c1)OCO2` to `CO[C@H]1O[C@H](CO)[C@@H](OC(=O)Nc2ccccc2)[C@H](OC(=O)c2cc3ccccc3[nH]2)[C@H]1OC(=O)c1cc2ccccc2[nH]1`, the composite z-score falls from 1.54 to 0.499.

First: CCCC1(C(=O)OC)C=C2C(=C(C)C(=O)C2C)CN1 (centres undefined)
Second: CCOC(=O)C1=C[C@@H](C(C)C)N(S(=O)(=O)c2ccc(C)cc2)[C@H]1c1ccc(C(F)(F)F)cc1
The composite z-score of the first is lower: -1.06 for the first, 1.35 for the second.

Compared with `O=C1O[C@H](c2ccccc2)[C@H](c2ccccc2)N2[C@H]1[C@@H](C(=O)O)[C@]1(C(=O)Nc3ccc(C#CCCO)cc31)[C@H]2c1ccccc1OCCO`, `NC(=O)NCC#Cc1ccc2c(c1)[C@]1(C(=O)N2)[C@H](c2ccccc2OCCO)N2[C@H](c3ccccc3)[C@H](c3ccccc3)OC(=O)[C@H]2[C@@H]1C(=O)O` is lower in composite z-score: 1.09 for the first, 0.507 for the second.

First: CCCCC[C@H]1OC[C@@]23C=C(Br)[C@@H](CC12)[C@@]1(CO1)C3=O (some centres undefined)
Second: O=C1[C@H]2C=C(I)[C@H](C[C@@H]2OCCOCCO)[C@@]12CO2
The composite z-score of the first is higher: 0.915 for the first, 0.582 for the second.

Going from `CCCCN1CC=CC23O[C@@H]4/C=C\CCC(C)OC(=O)C4[C@H]2C(=O)N(CCCO)[C@@H]3C1=O` (some centres undefined) to `O=C1OCCC/C=C\[C@H]2OC34C=CCN(c5ccc6ccccc6c5)C(=O)[C@H]3N(CCO)C(=O)[C@@H]4C12` (some centres undefined), the composite z-score falls from -0.298 to -0.352.

Compared with `CC[C@@H]1C=C(C(=O)O)[C@H](c2ccc(C#N)cc2)N1S(=O)(=O)c1ccc(C)cc1`, `COc1ccc([C@H]2OC[C@@H]3C[C@H](Cc4ccccc4)C(=O)N32)cc1` is lower in composite z-score: 0.799 for the first, -0.476 for the second.

First: COCCOC(=O)N1C(=O)[C@@]2(c3cc(C#CC4=CCCCC4)ccc31)[C@H](C(=O)Nc1nc3ccccc3s1)[C@H]1C(=O)O[C@H](c3ccccc3)[C@H](c3ccccc3)N1[C@@H]2c1ccc(O)cc1
Second: COCCOC(=O)N1C(=O)[C@@]2(c3cc(C#CC4=CCCCC4)ccc31)[C@H](c1ccccc1OCCO)N1[C@H](c3ccccc3)[C@H](c3ccccc3)OC(=O)[C@H]1[C@@H]2C(=O)NC[C@H](O)c1ccccc1
The composite z-score of the first is higher: 1.55 for the first, 1.54 for the second.

Compared with `CC1CC/C=C\[C@H]2OC34C=CCN(c5ccc(Cl)cc5)C(=O)[C@H]3N(C(C)CO)C(=O)[C@]4(C)C2C(=O)O1` (some centres undefined), `O=C1C2C=CC(C(O)C3CC=CCC3)N(Nc3ccccc3)C2C(=O)N1c1ccccc1` (centres undefined) is higher in composite z-score: -0.678 for the first, 1.24 for the second.

Compared with `OCCCC1=CC(c2ccc(CN3CCCC3)cc2)N(Cc2cc3c(cc2Br)OCO3)CC1` (centres undefined), `[N-]=[N+]=Nc1ccccc1C[C@@]1(C(=O)N2CCOCC2)N=C(c2ccc(OCCCO)cc2)O[C@@H]1c1ccccc1` is higher in composite z-score: 0.233 for the first, 1.54 for the second.

Compared with `CCCCCCCCCC(O)C1C=CC2C(=O)N(c3ccccc3)C(=O)C2N1Nc1cc(OC)c(OC)c(OC)c1` (centres undefined), `COc1cc(OC)c(C(O)C2C=CC3C(=O)N(Cc4ccccc4)C(=O)C3N2n2cnnc2)cc1Br` (centres undefined) is higher in composite z-score: 0.619 for the first, 1.11 for the second.

Compared with `COCCCNC(=O)[C@@]1(CCC(=O)OC(C)(C)C)N=C(c2ccc(OCCCO)cc2)O[C@H]1c1ccccc1N=[N+]=[N-]`, `CCOC(=O)C[C@H]1[C@H](OC(=O)c2cc3ccccc3oc2=O)[C@@H](NC(=O)CC(C)C)c2cc(OCCCO)ccc2N1C(=O)c1ccc2ccccc2n1` is lower in composite z-score: 1.27 for the first, 1.04 for the second.

First: C[N+](C)(C)CCCC[C@@H]1NC(=O)[C@@H]2C[C@H](C(=O)NCCCCCCN)[C@H](c3cccc(OCCO)c3)N2C1=O
Second: CC(C)C[C@@H]1NC(=O)[C@@H]2C[C@H](C(=O)NCCCCCCN)[C@H](c3cccc(OCCO)c3)N2C1=O
The composite z-score of the first is lower: 1.45 for the first, 1.53 for the second.

Compared with `C=CCNC(=O)[C@H]1[C@@H]2C(=O)O[C@@H](c3ccccc3)[C@@H](c3ccccc3)N2[C@@H](c2ccccc2OCCO)[C@]12C(=O)N(C(=O)OCCOC)c1ccc(C#CC3(O)CCCCCC3)cc12`, `O=C1O[C@@H](c2ccccc2)[C@@H](c2ccccc2)N2[C@@H](c3ccc(OCCO)cc3)[C@]3(C(=O)Nc4ccc(C#CC5=CCCCC5)cc43)[C@@H](C(=O)NC[C@H](O)c3ccccc3)[C@H]12` is lower in composite z-score: 1.56 for the first, 1.36 for the second.

Going from `CCCC[C@@H](O)C1=C(COc2ccccc2)C[C@H]2C(=O)N(Cc3ccccc3)C(=O)[C@H]2[C@H]1CO` to `Cc1ccc(NN2C(C(O)c3c(F)cccc3Cl)C=CC3C(=O)N(C4CCCCC4)C(=O)C32)cc1` (centres undefined), the composite z-score rises from 0.287 to 1.43.

`COC(=O)c1c(CC[C@@H](CO)NC(=O)N[C@@H](C)Cn2cc(-c3ccccn3)nn2)oc(C(C)=O)c1C(=O)OC` gave a composite z-score of 1.39.
